Assay outcomes deposited in PubChem by National Center for Advancing Translational Sciences (NCATS).
Only some compounds are listed: those with a hit (about 21% of all), similar ones and a draw of the others.
SARS PLpro yeast = SARS-CoV PLP inhibition in yeast | AID 485353 | Potency, µM (series often up to 32.9 µM), inactives show at the top dose activity, positive = growth rescue, most hits filed as activators | S. cerevisiae expressing SARS-CoV PLpro, growth rescue | 0.19% of 330,000 active; also: potency is read from the fitted curve at half-maximal effect; 0% is about no effect; nearly all actives have a fitted effect of over 55% in size
Shiga inhibitor = inhibitors of Shiga toxin in Vero cells; Vero cells, Shiga toxin protein synthesis inhibition reporter; inhibition, % at 38.7 µM; 9.2% of 290,000 active; in the data active = inhibition mostly above about 28%, no sharp cut-off; inactive = mostly below about 43%; also: 0% is about no effect
CHX counter = counter-screen for Shiga toxin inhibitors: cycloheximide protein synthesis inhibition. cell reporter, cycloheximide protein synthesis inhibition counterscreen. 12% of 300,000 active. max response, %; in the data active = max response mostly above about 13%, no sharp cut-off; inactive = mostly below about 14%; also: read at 38.3 µM for the half of the compounds with a filed dose; 0% is about no effect
Pf growth 96h = P. falciparum growth inhibition at 96 hour, primary screen for plastid delayed-death inhibitors. Potency, µM (highest dose often 28.7 µM), for the others: at the top dose activity change, negative = inhibition, most hits filed as inhibitors. 6.9% of 320,000 active. P. falciparum luciferase reporter growth, 96 h; active = well fitted inhibition curve with a large enough effect; inconclusive = small, poorly fitted or top-dose-only effect, or another doubt; inactive = no such curve, though single readings can be large or run the other way; also: potency is read from the fitted curve at half-maximal effect; % is scaled to controls: 0 for no effect and ±100 for the full control effect
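Plates of compound plus infected erythrocytes (2% hematocrit, 0.05% parasitemia final) incubate 96 hours, 37 C, 5% CO2. Detection reagent added; reduced luminescence from the parasites' luciferase reporter flags inhibition.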
Pf growth 48h = inhibits P. falciparum growth in the first generation, 48 h; P. falciparum luciferase growth in erythrocytes, 48 h; Potency, µM (highest dose often 28.7 µM), for inactives: at the top dose activity change, negative = inhibition, hits mostly inhibitors; 5.9% of 310,000 active; AID 504832; active = well fitted inhibition curve with a large enough effect; inconclusive = small, poorly fitted or top-dose-only effect, or another doubt; inactive = no such curve, though single readings can be large or run the other way; also: potency is read from the fitted curve at half-maximal effect; % is scaled to controls: 0 for no effect and ±100 for the full control effect
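First compound was added to culture medium, then infected red cells at 0.1% parasitemia and 2% hematocrit (final). After incubation at 37 C under 5% CO2, luciferase detection reagent was dispensed and light output recorded.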
NS1 inh = inhibitors of influenza NS1 protein function. Potency, µM (series often up to 46.1 µM), inactives show at the highest dose activity, positive = more growth. AID 2326. 0.4% of 270,000 active; also: potency is read from the fitted curve at half-maximal effect; actives are rising curves; nearly all actives have a fitted effect of over 50% in size
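Growth recovery, yeast-based: influenza A NS1 expressed in S. cerevisiae causes slow growth, and suppressors are detected by OD600. The parent strain without NS1 is used as positive control.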
* = called active by the depositor; [ ] = another dose, or the depositor's remark. Unless noted, calls follow the shape of the full dose curve.

How did COc1cccc(-c2nn(-c3ccccc3)cc2CN2CCCO2)c1 do in these assays?
SARS PLpro yeast: 0%; Shiga inhibitor: -7; CHX counter: 8; Pf growth 96h: -12%; Pf growth 48h: -31%; NS1 inh: -1%

How did COC(=O)c1ccccc1NC(=O)COC(=O)c1ccco1 do in these assays?
SARS PLpro yeast: -5%; Shiga inhibitor: 2; CHX counter: -5; Pf growth 96h: 0%[5.75 µM]; Pf growth 48h: 4%; NS1 inh: -29%

Results for CCCn1nc(NC(=O)c2cccs2)c2cc3cc(C)ccc3nc21 ?
SARS PLpro yeast: -13%; Shiga inhibitor: 37*; CHX counter: 25*; Pf growth 96h: -6%; Pf growth 48h: inconclusive; NS1 inh: -8%

How did Cc1noc(C)c1CSc1nc2ccccc2[nH]1 do in these assays?
SARS PLpro yeast: -5%; Shiga inhibitor: -5; CHX counter: 2; Pf growth 96h: -1%[5.75 µM]; Pf growth 48h: -16%; NS1 inh: -7%

How did C=CCN1C(=O)/C(=C/c2ccc(-c3ccc(F)cc3)o2)SC1=S do in these assays?
SARS PLpro yeast: 0%; Shiga inhibitor: 5; CHX counter: 5; Pf growth 96h: 57%; Pf growth 48h: 45%; NS1 inh: 40%

What do the screens show for `CCOc1cccc(C(=O)NC(=S)Nc2ccc3c(c2)OCCO3)c1`?
SARS PLpro yeast: 13%; Shiga inhibitor: 113*; CHX counter: 61*; Pf growth 96h: 13%; Pf growth 48h: 81%

Results for Cc1ccc(S(=O)(=O)N2CCC(c3nc4c(nnn4Cc4ccccc4)c(=O)[nH]3)CC2)cc1 ?
SARS PLpro yeast: 1%; Shiga inhibitor: 7; CHX counter: -3; Pf growth 96h: 29%; Pf growth 48h: 12µM*; NS1 inh: 5%

How did Cc1ccnc(NC(=O)c2ccc(N3C(=O)CCC3=O)cc2)c1 do in these assays?
SARS PLpro yeast: -12%; Shiga inhibitor: 49*; CHX counter: 45*; Pf growth 96h: 22%; Pf growth 48h: 107%; NS1 inh: 5%

What do the screens show for `COc1ccc2c(c1OC)C(=O)N(c1cccc(C)c1)C2`?
SARS PLpro yeast: -24%; Shiga inhibitor: 49*; CHX counter: 41*; Pf growth 96h: -20%; Pf growth 48h: 172%; NS1 inh: -36%

What do the screens show for `CC(C)Cn1c(N)c(C(=O)CSc2nc3ncc(Cl)cc3[nH]2)c(=O)n(C)c1=O`?
SARS PLpro yeast: 0%; Pf growth 96h: 10µM*; Pf growth 48h: inconclusive

Results for CCOC(=O)N1CCC(N(CCOC)C(=O)Nc2ccc(CC)cc2)CC1 ?
SARS PLpro yeast: -3%; Shiga inhibitor: 5; CHX counter: -2; Pf growth 96h: 7.4µM*; Pf growth 48h: -26%; NS1 inh: -12%

Results for CCOC(=O)Cn1c(=O)c2c(nc(N3CCCCC3)n2Cc2ccccc2)n(C)c1=O ?
SARS PLpro yeast: 12%; Shiga inhibitor: 12; CHX counter: -8; Pf growth 96h: inconclusive; Pf growth 48h: 5.2µM*; NS1 inh: -26%

How did Cc1cc(C)cc(OCC(=O)OCC(=O)Nc2c(C)n(C)n(-c3ccccc3)c2=O)c1 do in these assays?
SARS PLpro yeast: -1%; Shiga inhibitor: 26; CHX counter: 8; Pf growth 96h: 12%; Pf growth 48h: 11%; NS1 inh: 7%

What do the screens show for `CCOc1ccccc1/C=N/Nc1ccnc(=O)[nH]1`?
SARS PLpro yeast: -1%; Shiga inhibitor: 28; CHX counter: 24*; Pf growth 96h: inconclusive; Pf growth 48h: inconclusive; NS1 inh: 16%

What do the screens show for `COc1cc2c(cc1OC)C(C)N(C(=O)Cc1ccc(C(F)(F)F)cc1)CC2` (stereo unspecified)?
SARS PLpro yeast: -2%; Shiga inhibitor: -3; CHX counter: 6; Pf growth 96h: inconclusive; Pf growth 48h: inconclusive; NS1 inh: 0%

How did COc1cc(NC(=O)c2noc(C)c2[N+](=O)[O-])c(OC)cc1Cl do in these assays?
SARS PLpro yeast: 0%; Shiga inhibitor: 6; CHX counter: 5; Pf growth 96h: inconclusive; Pf growth 48h: 12%; NS1 inh: -8%

How did Cc1nc2c3ccccc3[nH]c(=O)n2n1 do in these assays?
SARS PLpro yeast: 26%; Shiga inhibitor: 28; CHX counter: -6; Pf growth 96h: -25%; Pf growth 48h: 9%; NS1 inh: 3%

Results for Cc1cc(C)nc(Nc2cccc(C(F)(F)F)c2)n1 ?
SARS PLpro yeast: -1%; Shiga inhibitor: 15; CHX counter: 2; Pf growth 96h: -29%; Pf growth 48h: 4%; NS1 inh: -10%
